Measured values taken from the supplement of paper PMC4466140.

How the values were obtained:
Assay in all cases: SPOT peptide array binding signal intensity (averaged, normalized) (arbitrary units (background-subtracted, floor 0; scale differs between SH3 domains)); higher = stronger binding of the SH3 domain to the peptide
[1] = molecular target: CaNbp2
Outline: (§1)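 Peptides were synthetic 15-mers on cellulose membranes, with every cysteine replaced by serine. They were incubated overnight at 4°C with GST-SH3 domains from four yeast species at 10 μg/ml in TBS-based blocking buffer. Binding signal, the replicate-averaged normalized and background-subtracted spot intensity, is in arbitrary units that differ between domains.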

[2] = molecular target: CaRvs167
Outline: as §1

[3] = molecular target: CaRvs167-3
Outline: as §1

[4] = molecular target: CaSho1
Outline: as §1

[5] = molecular target: CaSla1-D1-D2
Outline: as §1

[6] = molecular target: CaSla1-D3
Outline: as §1

[7] = molecular target: ScAbp1
Outline: as §1

[8] = molecular target: ScBbc1
Outline: as §1

[9] = molecular target: ScBem1-D1
Outline: as §1

[10] = molecular target: ScBzz1-D1
Outline: as §1

[11] = molecular target: ScBzz1-D2
Outline: as §1

[12] = molecular target: ScCyk3
Outline: as §1

[13] = molecular target: ScFus1
Outline: as §1

[14] = molecular target: ScHof1
Outline: as §1

[15] = molecular target: ScHse1
Outline: as §1

[16] = molecular target: ScLsb1
Outline: as §1

[17] = molecular target: ScLsb2
Outline: as §1

[18] = molecular target: ScLsb3
Outline: as §1

[19] = molecular target: ScLsb4
Outline: as §1

[20] = molecular target: ScMyo3
Outline: as §1

[21] = molecular target: ScMyo5
Outline: as §1

[22] = molecular target: ScNbp2
Outline: as §1

[23] = molecular target: ScPex13
Outline: as §1

[24] = molecular target: ScRvs167
Outline: as §1

[25] = molecular target: ScSho1
Outline: as §1

[26] = molecular target: ScSla1-D1-D2
Outline: as §1

[27] = molecular target: ScSla1-D3
Outline: as §1

[28] = molecular target: SpAbp1-D1
Outline: as §1

[29] = molecular target: SpBbc1
Outline: as §1

[30] = molecular target: SpBzz1-D1
Outline: as §1

[31] = molecular target: SpBzz1-D2
Outline: as §1

[32] = molecular target: SpCyk3
Outline: as §1

[33] = molecular target: SpHof1
Outline: as §1

[34] = molecular target: SpHof1-2
Outline: as §1

[35] = molecular target: SpHof1-3
Outline: as §1

[36] = molecular target: SpHse1
Outline: as §1

[37] = molecular target: SpLsb1
Outline: as §1

[38] = molecular target: SpLsb4
Outline: as §1

[39] = molecular target: SpMyo1
Outline: as §1

[40] = molecular target: SpNbp2
Outline: as §1

[41] = molecular target: SpPex13
Outline: as §1

[42] = molecular target: SpRvs167
Outline: as §1

[43] = molecular target: SpSla1-D1-D2
Outline: as §1

[44] = molecular target: SpSla1-D3
Outline: as §1

[45] = molecular target: AgAbp1
Outline: as §1

[46] = molecular target: AgBbc1
Outline: as §1

[47] = molecular target: AgBem1-D1
Outline: as §1

[48] = molecular target: AgBzz1-D1
Outline: as §1

[49] = molecular target: AgBzz1-D2
Outline: as §1

[50] = molecular target: AgCyk3
Outline: as §1

[51] = molecular target: AgFus1
Outline: as §1

[52] = molecular target: AgHof1
Outline: as §1

[53] = molecular target: AgHse1
Outline: as §1

[54] = molecular target: AgLsb1
Outline: as §1

[55] = molecular target: AgLsb4
Outline: as §1

[56] = molecular target: AgMyo5
Outline: as §1

[57] = molecular target: AgNbp2
Outline: as §1

[58] = molecular target: AgRvs167
Outline: as §1

[59] = molecular target: AgSho1
Outline: as §1

[60] = molecular target: AgSla1-D1-D2
Outline: as §1

[61] = molecular target: AgSla1-D3
Outline: as §1

[62] = molecular target: CaAbp1-D1
Outline: as §1

[63] = molecular target: CaAbp1-D2
Outline: as §1

[64] = molecular target: CaBbc1
Outline: as §1

[65] = molecular target: CaBem1-D1
Outline: as §1

[66] = molecular target: CaBzz1-D1
Outline: as §1

[67] = molecular target: CaBzz1-D2
Outline: as §1

[68] = molecular target: CaCyk3
Outline: as §1

[69] = molecular target: CaFus1
Outline: as §1

[70] = molecular target: CaHof1
Outline: as §1

[71] = molecular target: CaHse1
Outline: as §1

[72] = molecular target: CaLsb1
Outline: as §1

[73] = molecular target: CaLsb4
Outline: as §1

[74] = molecular target: CaMyo5
Outline: as §1

KRNRLKILLPFLEQS
SPOT peptide array binding signal intensity [1]: 742 | SPOT peptide array binding signal intensity [2]: 61.5 | SPOT peptide array binding signal intensity [3]: 828 | SPOT peptide array binding signal intensity [4]: 1220 | SPOT peptide array binding signal intensity [5]: 5 | SPOT peptide array binding signal intensity [6]: 136 | SPOT peptide array binding signal intensity [7]: 54 | SPOT peptide array binding signal intensity [8]: 2.5 | SPOT peptide array binding signal intensity [9]: 74 | SPOT peptide array binding signal intensity [10]: 20.5 | SPOT peptide array binding signal intensity [11]: 53 | SPOT peptide array binding signal intensity [12]: 102 | SPOT peptide array binding signal intensity [13]: 1980 | SPOT peptide array binding signal intensity [14]: 1.5 | SPOT peptide array binding signal intensity [15]: 2110 | SPOT peptide array binding signal intensity [16]: 3 | SPOT peptide array binding signal intensity [17]: 5 | SPOT peptide array binding signal intensity [18]: 145 | SPOT peptide array binding signal intensity [19]: 9.5 | SPOT peptide array binding signal intensity [20]: 2.5 | SPOT peptide array binding signal intensity [21]: 2.25 | SPOT peptide array binding signal intensity [22]: 130 | SPOT peptide array binding signal intensity [23]: 0.25 | SPOT peptide array binding signal intensity [24]: 18.2 | SPOT peptide array binding signal intensity [25]: 1290 | SPOT peptide array binding signal intensity [26]: 122 | SPOT peptide array binding signal intensity [27]: 3.25 | SPOT peptide array binding signal intensity [28]: 114 | SPOT peptide array binding signal intensity [29]: 1.5 | SPOT peptide array binding signal intensity [30]: 90 | SPOT peptide array binding signal intensity [31]: ≤ 0 | SPOT peptide array binding signal intensity [32]: 3 | SPOT peptide array binding signal intensity [33]: 142 | SPOT peptide array binding signal intensity [34]: 14 | SPOT peptide array binding signal intensity [35]: 624 | SPOT peptide array binding signal intensity [36]: 1780 | SPOT peptide array binding signal intensity [37]: 1.5 | SPOT peptide array binding signal intensity [38]: 56 | SPOT peptide array binding signal intensity [39]: 5.5 | SPOT peptide array binding signal intensity [40]: 443 | SPOT peptide array binding signal intensity [41]: 21 | SPOT peptide array binding signal intensity [42]: 7.5 | SPOT peptide array binding signal intensity [43]: ≤ 0 | SPOT peptide array binding signal intensity [44]: 11

PPPPPPPPPPLPQSL
SPOT peptide array binding signal intensity [45]: 6.5 | SPOT peptide array binding signal intensity [46]: ≤ 0 | SPOT peptide array binding signal intensity [47]: ≤ 0 | SPOT peptide array binding signal intensity [48]: 23.5 | SPOT peptide array binding signal intensity [49]: ≤ 0 | SPOT peptide array binding signal intensity [50]: 1 | SPOT peptide array binding signal intensity [51]: ≤ 0 | SPOT peptide array binding signal intensity [52]: 366 | SPOT peptide array binding signal intensity [53]: 18 | SPOT peptide array binding signal intensity [54]: ≤ 0 | SPOT peptide array binding signal intensity [55]: ≤ 0 | SPOT peptide array binding signal intensity [56]: 561 | SPOT peptide array binding signal intensity [57]: 33 | SPOT peptide array binding signal intensity [58]: ≤ 0 | SPOT peptide array binding signal intensity [59]: 3 | SPOT peptide array binding signal intensity [60]: 1 | SPOT peptide array binding signal intensity [61]: 1.5 | SPOT peptide array binding signal intensity [62]: 29.5 | SPOT peptide array binding signal intensity [63]: ≤ 0 | SPOT peptide array binding signal intensity [64]: ≤ 0 | SPOT peptide array binding signal intensity [65]: 5 | SPOT peptide array binding signal intensity [66]: 2040 | SPOT peptide array binding signal intensity [67]: 268 | SPOT peptide array binding signal intensity [68]: 1 | SPOT peptide array binding signal intensity [69]: 23 | SPOT peptide array binding signal intensity [70]: 0.75 | SPOT peptide array binding signal intensity [71]: 2.25 | SPOT peptide array binding signal intensity [72]: 0.5 | SPOT peptide array binding signal intensity [73]: ≤ 0 | SPOT peptide array binding signal intensity [74]: 156 | SPOT peptide array binding signal intensity [1]: 67.5 | SPOT peptide array binding signal intensity [2]: ≤ 0 | SPOT peptide array binding signal intensity [3]: ≤ 0 | SPOT peptide array binding signal intensity [4]: 4 | SPOT peptide array binding signal intensity [5]: ≤ 0 | SPOT peptide array binding signal intensity [6]: ≤ 0 | SPOT peptide array binding signal intensity [7]: 1 | SPOT peptide array binding signal intensity [8]: ≤ 0 | SPOT peptide array binding signal intensity [9]: ≤ 0 | SPOT peptide array binding signal intensity [10]: 4 | SPOT peptide array binding signal intensity [11]: 2 | SPOT peptide array binding signal intensity [12]: ≤ 0 | SPOT peptide array binding signal intensity [13]: ≤ 0 | SPOT peptide array binding signal intensity [14]: 92.8 | SPOT peptide array binding signal intensity [15]: 19 | SPOT peptide array binding signal intensity [16]: ≤ 0 | SPOT peptide array binding signal intensity [17]: ≤ 0 | SPOT peptide array binding signal intensity [18]: 49 | SPOT peptide array binding signal intensity [19]: ≤ 0 | SPOT peptide array binding signal intensity [20]: 1500 | SPOT peptide array binding signal intensity [21]: 677 | SPOT peptide array binding signal intensity [22]: ≤ 0 | SPOT peptide array binding signal intensity [23]: 526 | SPOT peptide array binding signal intensity [24]: ≤ 0 | SPOT peptide array binding signal intensity [25]: 28.5 | SPOT peptide array binding signal intensity [26]: 3.5 | SPOT peptide array binding signal intensity [27]: ≤ 0 | SPOT peptide array binding signal intensity [28]: 4 | SPOT peptide array binding signal intensity [29]: 1 | SPOT peptide array binding signal intensity [30]: 4430 | SPOT peptide array binding signal intensity [31]: 41 | SPOT peptide array binding signal intensity [32]: ≤ 0 | SPOT peptide array binding signal intensity [33]: ≤ 0 | SPOT peptide array binding signal intensity [34]: 4 | SPOT peptide array binding signal intensity [35]: ≤ 0 | SPOT peptide array binding signal intensity [36]: 13.5 | SPOT peptide array binding signal intensity [37]: 0.5 | SPOT peptide array binding signal intensity [38]: 23 | SPOT peptide array binding signal intensity [39]: 1510 | SPOT peptide array binding signal intensity [40]: 17 | SPOT peptide array binding signal intensity [41]: ≤ 0 | SPOT peptide array binding signal intensity [42]: 72.5 | SPOT peptide array binding signal intensity [43]: ≤ 0 | SPOT peptide array binding signal intensity [44]: ≤ 0
